{
  "source": "the supplement of paper PMC12632987",
  "binders": {"B1": {"name": "GBRAP_39_5717 (protein)", "chain": "EEEEEAENIFSYYEAVGAAEMYKRGISLEELFERTLAEARELAADDPELLAALEELEELALKAGDEAKLAATGIMVRLVEGAPREEVLADLKKLIAYLKS"}, "B2": {"name": "GBRAP_160_4742 (protein)", "chain": "KEELEKLKKEIEEIFKEGIELLKESEKEEALTIVRGIMGDVIMEVMSSEAASDELEEKIAEIADKAIEEVEKNKDAPIEKVIEIVEKAREEILKLIEEEI"}, "B3": {"name": "GBRAP_160_4574 (protein)", "chain": "SEEMKKLKEEIKEITEEAKEFIEGQSREEQIAIVKVAMGDILLLLDENPLVSDETEDKAAAIGDALIAYIEAHPDLTAEEIKELLEKATEEIIKLIEKEE"}, "B4": {"name": "GBRAP_128_3555 (protein)", "chain": "STEEVVEEAEELLEKIKESDEEEAREYARELVRLLASVDEESREAIVKVILERLPELTVEQLEILADVFREERPKVDPDVANALAEIEVEALNVALEKEE"}, "B5": {"name": "GBRAP_137_3630 (protein)", "chain": "ATVEIEVEEYEDVVEITVTLKDAAKAEAVKELVLDVAHEHGALAVSVEVEEDGTLVVTVWVPREKAEAFLEALVRRLQTELGLRVRVRNLDTGEEEEFEP"}, "B6": {"name": "GBRAP_128_3422 (protein)", "chain": "SRAAAVARARALLEAMKTADDATAAALADELAALFASADLETAEAIAEVIRAEIPKLTAKQLDILADAFRAALPKLTPEKANIAADVIVDLLNEREELEE"}, "B7": {"name": "GBRAP_128_3379 (protein)", "chain": "MDEEKLERVRELVRRAIESDVEETRELTREVVRLMGTLSPEEREAAAEIVIEALPEFSREKLDAIADTIRELRPELDPLGQELAAEVEVAALNRAEELEE"}, "B8": {"name": "GBRAP_52_6373 (protein)", "chain": "MEERARELARRILELAEAGDEEGLREEVRRIVEEESDELIAAVLRELRDMILTEPGLDPEALLTAAATLASEVLEAEKGTPETWAALTELLAAALALEQA"}, "B9": {"name": "GBRAP_52_5974 (protein)", "chain": "MEEEMRKLAKEIVALILAGDEAGARALLEEIAATKTEEEITLLFKELAKLAKTATPEERDAIVEAALLAEDIALAAGFDEAVMDSNLADVVKAAVDAEKA"}, "B10": {"name": "GBRAP_184_5132 (protein)", "chain": "TLLERAVEAKTAEELIAKARAVVEEAAAAGARLVLSVFAEDLSVEDNIAVIRELGELKAAHPQIEAIIVDLPEVSEEDLDKLIEAADAAGVKLVAAIPDE"}, "B11": {"name": "GBRAP_52_6073 (protein)", "chain": "MEEKIEKLAEEITEAIKAGDDEKALELLEKAVKELSEEEIKKLLVLTAKKVAKLNEEEHERFVDILDEFEDILIENGISEEDALLIVGDALAALAKEVAK"}, "B12": {"name": "GBRAP_52_6102 (protein)", "chain": "MREELRKKVREILELVREGKLEEARKKIKELVESLNDEEIRLVADEIAELAREAAPEDLDAVWTLAEMFAEELEKAGKPEVLVDYLLASTAAALYEREQA"}, "B13": {"name": "GBRAP_195_5410 (protein)", "chain": "MKVVGRVLRIEESDTPEDILAKIEAIVAEVKEESNGDLVLVVARHPSVPEETVRAAVAEAAERYPEIKITVEIFDDISLPLETLEAFARMEVANEEEERE"}, "B14": {"name": "GBRAP_160_3988 (protein)", "chain": "EEEKKKLLKEIEEIFKETYELASGEDPENRLTVVRVHMGEILLLAEESGILSEESIEKIDEILDELVEKVAANPDMTDEELKALLEEALKKIKEIIEAEK"}, "B15": {"name": "GBRAP_137_3679 (protein)", "chain": "MKVKITIEEHEDVVEITVTIEDKETGEELAEKIEDIAVEVGALAISVEKNEDGTYEVTIYVPKEKLEELLKKILELLKDADEVEIIRIVDGKETVEVIKN"}, "B16": {"name": "GBRAP_73_6498 (protein)", "chain": "LTDTGLTDEEIADIVDHENDIFNGGEEAYEAAVARIRAALPELSPERQELLRRILEAAERAKKKDKLLAYELVALALAVVEGLDLEKARRALEALEKRLE"}, "B17": {"name": "GBRAP_52_6205 (protein)", "chain": "MHERMRAHARELVALVKAGDLDAARAYARELARTLNEEELELLGEELVELAKTAAPEDLDAIFKAAEILSDVLEEEGFDEALADGLLNRVAAALYERELK"}, "B18": {"name": "GBRAP_160_4347 (protein)", "chain": "MEAAEKLIKELKEATERVIAEVDKLSVEQVAVVAAGEFGAVAMEAAEDERYSDEMVDVIIDAQDKILAFLDENKDASPEEIKEGIKKITEEAIKKIKEIA"}, "B19": {"name": "GBRAP_160_4081 (protein)", "chain": "SAAHEKLIKEVTEIFDEALKMMEGVTPAEAVAIALVALGEVALLIEEEEELSEEDKDKLLALVDAAEAEVRAAADATVAELKALLERHRDEIVAAIKALD"}},
  "note": "Whole data set: some 4,500 sequences, median “median log2 fold change of GCK-ALFA target abundance (FLAG IP / Myc IP barcode read proportion)” near 0.078, cut for the lowest 2% near -0.6. Shown is part of a subset that was picked to be rich in the lowest values.",
  "data": [
    {"biological_target": "GABARAP, O95166", "sequence (O95166 whole entry, the tested form may be a part)": "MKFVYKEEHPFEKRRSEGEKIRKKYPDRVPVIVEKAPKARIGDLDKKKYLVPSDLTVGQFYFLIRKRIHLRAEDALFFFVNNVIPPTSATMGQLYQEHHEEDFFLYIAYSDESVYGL", "experiment": "median log2 fold change of GCK-ALFA target abundance (FLAG IP / Myc IP barcode read proportion) (log2 ratio); each designed protein is fused to an ALFA-tag nanobody in HEK293 cells to bring the named protein to FLAG-tagged glucokinase (GCK); Myc marks an untargeted standard; higher = target protein stabilised (more abundant)", "conditions": "target protein: 3xFLAG-MCP-GCK-ALFA reporter; HEK293 landing pad (RPLP)", "how_it_was_run": "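The readout is target abundance, the per-binder median log2 ratio of FLAG to Myc barcode read proportions. It came from HEK293 landing-pad cells carrying a recombined ALFA-nanobody-fused binder library, induced with 2 μg mL^−1 doxycycline and transfected with a plasmid for a FLAG-tagged target and a Myc-tagged standard. After 48 h, lysates were immunoprecipitated with anti-FLAG and anti-Myc, and circular RNA barcodes were reverse transcribed, amplified and sequenced. Each barcode needed a proportion of at least 10^−7 in both replicates and each binder at least 3 barcodes per replicate, a pseudocount of 10^−6 was added, and the replicates were pooled.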", "values": [
      {"binder": "B1", "median log2 fold change": 0.239},
      {"binder": "B2", "median log2 fold change": 0.15},
      {"binder": "B3", "median log2 fold change": -0.302},
      {"binder": "B4", "median log2 fold change": -0.0585},
      {"binder": "B5", "median log2 fold change": -0.302},
      {"binder": "B6", "median log2 fold change": -0.139},
      {"binder": "B7", "median log2 fold change": 0.284},
      {"binder": "B8", "median log2 fold change": -0.998},
      {"binder": "B9", "median log2 fold change": -0.0573},
      {"binder": "B10", "median log2 fold change": 0.00161},
      {"binder": "B11", "median log2 fold change": -0.605},
      {"binder": "B12", "median log2 fold change": 0.197},
      {"binder": "B13", "median log2 fold change": 0.261},
      {"binder": "B14", "median log2 fold change": -0.199},
      {"binder": "B15", "median log2 fold change": -0.124},
      {"binder": "B16", "median log2 fold change": -0.718},
      {"binder": "B17", "median log2 fold change": -0.122},
      {"binder": "B18", "median log2 fold change": 0.152},
      {"binder": "B19", "median log2 fold change": 0.134}
    ]}
  ]
}
